This passage reports binding signal results from article PMC12136788.

T1: UNK ZnF1-3 (human, UniProt Q9C0B0 31-174)
T1 sequence: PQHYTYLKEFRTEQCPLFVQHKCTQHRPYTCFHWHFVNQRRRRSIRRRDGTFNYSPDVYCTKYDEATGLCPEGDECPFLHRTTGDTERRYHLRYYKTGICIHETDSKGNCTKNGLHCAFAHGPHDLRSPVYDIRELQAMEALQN

B1: 171526625_171526745_1071_3pUTR_ENSG00000117523_ENST00000495585|human|control|control (ssRNA)
RNA: GGGAGUUCUACAGUCCGACGAUCAGGUUAUAGCUGCAGCUGAAGUAGAGGCUGGAACUGAAGCUGAGACUGAGGCUGAGGCUGAAACUGGAGCUAAGGGUGAGGCUGGAACUGGAGCUGAGGUUGAGGCCAGAACUGGAGCUACAACAGAGGAUUGAGCAUCA
B2: chr13:108516651:108516652:-_ENSMUSG00000032846_ENSMUST00000105097|mus_hu|motif|central (ssRNA)
RNA: GGGAGUUCUACAGUCCGACGAUCAUCAUGCGCCAUUAAGAAGGUCUCUCGGGCUUUGCUGAGGAACUCUAUAAACUCACGGUAGUGCCGAGGACUGAUGUGUGUGAGCCGUGAGUGCGUUGUGUUGAUGUAGGCCCCGAUCGUCAACAGAGGAUUGAGCAUCA
B3: 138058577_138059462_3783_3pUTR_ENSMUSG00000041642_ENSMUST00000075164|mouse|control|control (ssRNA)
RNA: GGGAGUUCUACAGUCCGACGAUCGGCCAGGGACUUGGUGAUGUUCUUGGUAGAGCUGUCCAAUGGGGGUCCUAGGCACUCCGCAGACACGGCCUUCAUCUGUGCGGAUAGCUUGGGCUCACCCUUGAACUUGAAGUCAUCGUGCAACAGAGGAUUGAGCAUCA
B4: chr12:39756943:39756944:-_ENSG00000139116_ENST00000544797|hu_mus|hu_hu_hu_mus_False|28_38 (ssRNA)
RNA: GGGAGUUCUACAGUCCGACGAUCGGUUUGGCUGUUACCCCCAAGGGAAUCCUGCAAGAGUCUUGUCAGCUUAGAGUCUCUGUAAGGGACAUGGGUGGCCCUCUUGCUCUUGUCUCCCAAGGCGCUGAUUACAUUCCCAAGAGCCAACAGAGGAUUGAGCAUCA
B5: chr2:73467608:73467609:+_ENSG00000135624_ENST00000258091|hu_mus|FALSE|FALSE (ssRNA)
RNA: GGGAGUUCUACAGUCCGACGAUCAUCCUGGGACUUGGCUAUGUCCACUAAAGUCUUUGCUGCAGGAUGGACAACAUCGAGGAGUUUCAGAAUUGUGGCCCCAUCAUUAGAUAUUGUUGCUUUGCCUCGGCCAUCCACAAUAAGCAACAGAGGAUUGAGCAUCA
B6: chr2:160604994:160604995:+_ENSG00000136536_ENST00000409591|hu_mus|motif|central (ssRNA)
RNA: GGGAGUUCUACAGUCCGACGAUCUCUUGAAGACUCAUCCCUUCCCUCUCGCCUCCUUCUCGAGAACAAAGGUGUGCAUCGGUUUCGGAGUGAAGAAGACAACCAUGGUCCUGAAUUUCUACCUUCUGAUUCUUGGUUAAAAUUCAACAGAGGAUUGAGCAUCA
B7: chr11:64571133:64571134:-_ENSG00000133895_ENST00000312049|hu_hu|motif|central (ssRNA)
RNA: GGGAGUUCUACAGUCCGACGAUCCUGAAAAAUAAAUCUAUGUACAAAACAGGAAGAGAUCAGGCUCUUGUCACCCACUCCGGACCCUCUGCAGAUUUCCUCCGGGAUGCUCCGAGAUGGGCUGGACCUCUGGGAGGUUCCCAGCAACAGAGGAUUGAGCAUCA
B8: chr10:93459826:93459827:-_ENSMUSG00000036099_ENSMUST00000119818|mus_mus|motif|central (ssRNA)
RNA: GGGAGUUCUACAGUCCGACGAUCUCCCCACACCAGCCAGGAGGACACAAUCCAGCACGUGGGAAACAUGAUGAGCAAACGGAUGAAGGCAAACAGCAGCGAGACAUCCCAAGUGUUCGGGGUUGCCAGGGAGCAGAGCGUUGGCAACAGAGGAUUGAGCAUCA
B9: chr9:95013113:95013114:-_ENSG00000196305_ENST00000443024|hu_hu|hu_hu_hu_mus_False|1_48 (ssRNA)
RNA: GGGAGUUCUACAGUCCGACGAUCCUCAGUCAGAAAGGGCGUGUAAGGGGCCAUCAGUCUGCACAGAGAAAGCAGGACACUGAACAGGGUUUCUAGGGCCAUGACACAGUCUUCCACCCCACUCUCACCCUUUAACCUUCUGCGCAACAGAGGAUUGAGCAUCA
B10: chr16:75661828:75661829:-_ENSG00000065427_ENST00000302445|hu_hu|FALSE|FALSE (ssRNA)
RNA: GGGAGUUCUACAGUCCGACGAUCUAUUAUUUUCUAGACAGAAGUGCCAACUGUUGUGCUUUCCAGUGUAUCAGUGGUUGCUACAUUCUCCUUCUUGUCUUCGGGUUUCAUGGCAGGAAACAGAAGUACUUCCUUGAUGUUGUUCAACAGAGGAUUGAGCAUCA
B11: chr11:29608675:29608676:+_ENSMUSG00000020458_ENSMUST00000102843|mus_mus|motif|central (ssRNA)
RNA: GGGAGUUCUACAGUCCGACGAUCCUCUGUAUCAGAAGGAAGUUUUUCCUCUGCUUCUUUCGUAAGUACUUUGGGUUUAACGGUGUUGCCCAUUUCUAUUUGAGAUUCCAAAGCAGAAACAUUUGGAAGCAAUAAGGGCACCUUCAACAGAGGAUUGAGCAUCA
B12: 136535675_136535795_2550_CDS_ENSMUSG00000030213_ENSMUST00000032335|mouse|control|control (ssRNA)
RNA: GGGAGUUCUACAGUCCGACGAUCCUGAGGCUGAGAGGUCACGGCAACGGGCACAUGCAGGAUCACUGGCAAGGGCUGCAGAGAGAUUGUAGGCUGAGGGGUCCCACUAGGCACCUGAGUAGUGGCAACUACGGUGGCUGUGCUCAACAGAGGAUUGAGCAUCA
B13: chr7:102952668:102952669:+_ENSG00000105819_ENST00000453466|hu_hu|motif|central (ssRNA)
RNA: GGGAGUUCUACAGUCCGACGAUCCUGUUUAAAAUCUGGUAGUUGCUUAAUGGGACCAACAGCAGCAAUAGCUGGACUCCGGUUAUAAAUGUAUUUGGUACAUACUUCUCGAAUUGUCUCAGCAUUCACAGCAUCAAUUCUUGCCAACAGAGGAUUGAGCAUCA
B14: chr2:120799606:120799607:+_ENSG00000115109_ENST00000263713|hu_hu|motif|central (ssRNA)
RNA: GGGAGUUCUACAGUCCGACGAUCGUACAUAAUCUGAUCAAACAACUCUUGUCCUUUGGCUUUUUUUGGCAAGUCCACACGGACAUCAGUACCAUCCAGAAGGGACACCCGACACGUGAUGAUGGACUUAGAAUCUCCAGCUGCCAACAGAGGAUUGAGCAUCA

Whole data set: some 24,000 sequences, median “enrichment r” near 0.99, cut for the highest 2% near 3.7. A selection follows.

The target in the experiment is T1, UNK ZnF1-3. The experiment in a line: nsRBNS (natural sequence RNA bind-n-seq); RBNS binding buffer (assumed for nsRBNS): 25 mM Tris pH 7.5, 150 mM KCl, 3 mM MgCl2, 0.01% Triton X-100, 500 ug/ml BSA, 20 U/ml SUPERase-In, 4 C; UNK is unkempt and MSI1 is Musashi-1; names of the RNAs are library labels; protein concentration not given here; high values mean tight binding.
B1 displayed a binding signal of 2.07 enrichment R.
B2 gave a binding signal of 0.756 enrichment R.
In turn, B3 gave a binding signal of 0.657 enrichment R.
B4 showed a binding signal of 0.802 enrichment R.
On to B5, for which the binding signal was 0.992 enrichment R.
Turning to B6, the binding signal came to 0.976 enrichment R.
B7 had a binding signal of 0.877 enrichment R.
Next, B8: 2.05 enrichment R.
Then B9, with 0.937 enrichment R; and B10, with 0.567 enrichment R.
In turn, B11 displayed a binding signal of 0.539 enrichment R.
As for B12, the binding signal came to 1.73 enrichment R.
With B13, the binding signal came out at 1.15 enrichment R.
With B14, the binding signal was 0.976 enrichment R.
